High-throughput results deposited in PubChem BioAssay by National Center for Advancing Translational Sciences (NCATS).
Pol III holo inh: inhibitors of bacterial DNA polymerase III holoenzyme | reconstituted DNA polymerase III holoenzyme replication, biochemical | Potency, µM (series often up to 57.1 µM) | actives 0.25% (n = 71,000) | AID 603
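Reconstituted *E. coli* holoenzyme (0.35 nM Pol III, 1 nM beta, 154 nM SSB, 2 nM primase) was preincubated with compound for 15 min at RT. Synthesis on 1.4 nM ssM13Gori ran 35 min, then was stopped with PicoGreen/EDTA and read as dsDNA fluorescence.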
ERK AVP block: blocks ERK signaling stimulated by vasopressin; actives 0.99% (n = 72,000); HEK293-V1b, vasopressin-stimulated pERK AlphaScreen; Potency, µM (doses to about 57.5 µM), actives largely listed as inhibitors; further: nearly all actives have a fitted effect of over 55% in size
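Phosphorylated ERK1/2 detected via AlphaScreen bead proximity in lysates of V1b-expressing HEK293 cells given 25 nM vasopressin for 5 min after 30 min compound exposure (37 °C). AC50 from Hill equation; basal DMSO 0%, vasopressin 100%.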
ALOX15 inhib: 15-hLO (ALOX15) enzyme inhibition | P16050 | purified 15hLO-1, xylenol orange hydroperoxide absorbance | Potency, µM (titrated, usually from 57.1 µM), usual class: inhibitors | actives 1.4% (n = 74,000) | AID 887; further: nearly all actives have a fitted effect of over 55% in size
Target sequence (P16050 whole entry, looked up): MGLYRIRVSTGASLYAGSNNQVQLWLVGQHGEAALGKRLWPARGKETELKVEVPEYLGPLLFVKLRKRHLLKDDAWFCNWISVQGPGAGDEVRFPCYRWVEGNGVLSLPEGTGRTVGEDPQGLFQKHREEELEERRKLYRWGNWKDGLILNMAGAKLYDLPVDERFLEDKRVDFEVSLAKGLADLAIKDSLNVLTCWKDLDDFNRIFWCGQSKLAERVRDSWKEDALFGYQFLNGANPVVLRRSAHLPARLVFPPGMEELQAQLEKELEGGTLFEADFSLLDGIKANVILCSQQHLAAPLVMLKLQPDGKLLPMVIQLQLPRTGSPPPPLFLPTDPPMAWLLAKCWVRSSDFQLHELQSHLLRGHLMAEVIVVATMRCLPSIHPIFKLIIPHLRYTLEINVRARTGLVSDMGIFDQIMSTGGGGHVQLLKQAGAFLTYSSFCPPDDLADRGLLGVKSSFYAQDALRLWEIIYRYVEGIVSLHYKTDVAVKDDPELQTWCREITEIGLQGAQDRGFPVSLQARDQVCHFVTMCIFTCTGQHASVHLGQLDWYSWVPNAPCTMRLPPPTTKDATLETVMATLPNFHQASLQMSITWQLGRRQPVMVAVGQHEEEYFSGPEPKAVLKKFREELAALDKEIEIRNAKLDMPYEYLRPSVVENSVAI
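Purified human 15hLO-1 (40 nM) in 25 mM Hepes pH 7.5, 0.01% Triton X-100, preincubated 15 min RT with compound, then 50 uM arachidonic acid for 6 min. Hydroperoxide read by ferrous/xylenol orange, 30 min; 573/405 nm absorbance ratio gave progress.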
FLuc inh: blocks Photinus pyralis firefly luciferase activity; P08659; purified firefly luciferase, luminescence, 8 min; Potency, µM (doses to about 57.1 µM), hits mostly inhibitors; actives 2.2% (n = 72,000); further: nearly all actives have a fitted effect of over 40% in size
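Here, luciferase activity is measured as luminescence following an 8 min room-temperature reaction at 10 uM ATP, pH 7.2. Every library sample is titrated.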
PK Bst: modulators of Bacillus stearothermophilus pyruvate kinase; AID 361; Potency, µM; actives 1.2% (n = 51,000); purified pyruvate kinase, luminescence ATP production; ribose 5-phosphate activator present at AC10; in the data active means potency below about 11 µM; inconclusive means mostly about 12 µM to 25 µM;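 the screen sought inhibitors and activators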
Tau filament bind: binders of human tau filaments; P10636; recombinant tau filaments, thioflavin S fluorescence, 15 h; filaments grown with octadecylsulfate alongside compound; Potency, µM (titrated, usually from 57.1 µM); actives 2% (n = 71,000); AID 596;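 further: actives lower thioflavin S fluorescence by blocking filaments or displacing dye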
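Assay mix: 1 uM His-tagged tau, 30 uM sodium octadecylsulfate, thioflavine S dye in HEPES/NaCl/DTT buffer. Compound is added prior to the inducer. Fluorescence after 15 h at 37 C.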
A number is an active result; ! = a repeat was not active; [ ] = dose if it differs, or a comment. Hits are enriched below; roughly 6% of the tested compounds scored in any of these assays. Unless noted, the call rests on the fitted dose curve; in most records, active means well fitted curve in the direction sought with a large enough effect; inconclusive means small, poorly fitted or top-dose-only effect, or another doubt; inactive means no such curve, though single readings can be large; an effect the other way counts as inactive or inconclusive.

How did O=c1oc(-c2ccco2)nc2ccccc12 do in these assays?
Pol III holo inh: inactive; ERK AVP block: inactive; ALOX15 inhib: inactive; FLuc inh: inactive; Tau filament bind: inactive

What do the screens show for `O=C1CCC(=O)N1c1ccccc1-c1ccccc1`?
Pol III holo inh: inactive; ERK AVP block: inactive; ALOX15 inhib: inactive; FLuc inh: inactive; Tau filament bind: inactive

What do the screens show for `Cc1cnc(C(=O)N2CCN(S(=O)(=O)c3ccc4ccccc4c3)CC2)cn1`?
Pol III holo inh: inactive; ERK AVP block: inactive; ALOX15 inhib: inactive; FLuc inh: inactive; Tau filament bind: inactive

Results for CCn1c(CSc2nc3ccccc3s2)nc2ccccc21 ?
Pol III holo inh: inactive[11.4 µM]; ERK AVP block: 40µM; ALOX15 inhib: inactive[11.4 µM]; FLuc inh: inactive; Tau filament bind: inactive[11.4 µM]

What do the screens show for `CCOC(=O)c1ccc(NC(=O)N2CCc3ccccc32)cc1`?
Pol III holo inh: inactive; ERK AVP block: inactive; ALOX15 inhib: inactive; FLuc inh: 4µM; PK Bst: inactive; Tau filament bind: inactive

Results for COc1cccc(C(=O)Nc2ccc(NC(=O)C(C)(C)C)cn2)c1 ?
Pol III holo inh: inactive; ERK AVP block: inactive; ALOX15 inhib: inactive; FLuc inh: 4µM; PK Bst: 3.7; Tau filament bind: inactive

How did Cc1ccc(Cl)cc1 do in these assays?
Pol III holo inh: inactive; ERK AVP block: inactive; ALOX15 inhib: inactive; Tau filament bind: inactive

How did CN(C)C=Nc1ccc2nn(-c3ccccc3)nc2c1 do in these assays?
ALOX15 inhib: inactive

What do the screens show for `C(=N\c1nc2ccccc2[nH]1)/c1cccs1`?
Pol III holo inh: inactive; ERK AVP block: inactive; ALOX15 inhib: inconclusive; FLuc inh: 7.94µM; Tau filament bind: inactive

What do the screens show for `NNC(=O)CCSc1ccccc1`?
Pol III holo inh: inactive[11.4 µM]; ERK AVP block: inactive[11.5 µM]; ALOX15 inhib: inactive[11.4 µM]; FLuc inh: inactive[11.4 µM]; Tau filament bind: inactive[11.4 µM]

How did Cc1cnc(CNc2nc(-c3ccoc3)nc3ccccc23)cn1 do in these assays?
Pol III holo inh: inactive; ERK AVP block: inconclusive; ALOX15 inhib: inactive; FLuc inh: inactive[2.29 µM]; Tau filament bind: inactive

What do the screens show for `COc1cccc(Nc2ncc3nc(C)c(=O)n(CCC#N)c3n2)c1`?
Pol III holo inh: inactive; ERK AVP block: inconclusive; ALOX15 inhib: inactive; FLuc inh: inactive[11.4 µM]; Tau filament bind: 25µM

Results for C[C@@]12CC[C@H]3[C@H](CC=C4C[C@@H](O)CC[C@@]43C)[C@@H]1CC[C@@H]2N(CCO)CCO ?
Pol III holo inh: inactive[11.4 µM]; ERK AVP block: inactive[11.5 µM]; ALOX15 inhib: inactive[11.4 µM]; FLuc inh: inactive[11.4 µM]; Tau filament bind: inactive[11.4 µM]

Results for COc1cccc(C2NC(C(=O)O)CCC2C)c1 (configuration not stated) ?
ERK AVP block: inactive[11.5 µM]; ALOX15 inhib: inactive[11.4 µM]

Results for CC(C)Cn1c(N)c(C(=O)CSc2ccc3c(c2)OCCO3)c(=O)n(C)c1=O ?
Pol III holo inh: inactive; ERK AVP block: 2µM; ALOX15 inhib: inactive; FLuc inh: inactive; PK Bst: inactive; Tau filament bind: inactive

What do the screens show for `O=C(Nc1cccc(-c2nc3ccccc3[nH]2)c1)c1ccco1`?
Pol III holo inh: inactive; ERK AVP block: inactive; ALOX15 inhib: inactive; FLuc inh: 25.1µM; PK Bst: inactive; Tau filament bind: inactive

Results for O=C(NC1CCCCC1)c1cnn2c(C(F)(F)F)cc(-c3ccco3)nc12 ?
Pol III holo inh: inactive; ERK AVP block: inactive; ALOX15 inhib: 25µM; FLuc inh: inactive; PK Bst: inactive; Tau filament bind: 10µM

Results for CCOC(=O)C1=C(C)NC(SCC(=O)OC)=C(C#N)C1c1ccc(C(=O)OC)cc1 (configuration not stated) ?
Pol III holo inh: inactive; ERK AVP block: inactive; ALOX15 inhib: 5µM; FLuc inh: inactive; PK Bst: inactive; Tau filament bind: inactive

Results for NCCC[C@@H](CC(=O)N[C@@H]1CCNC[C@H]1C(=O)N[C@H](CC(=O)N[C@@H](CCC(=O)O)CC(=O)O)Cc1c[nH]c2ccccc12)NC(=O)C[C@H](Cc1c[nH]c2ccccc12)NC(=O)[C@@H]1CNCC[C@H]1N ?
Pol III holo inh: inactive; Tau filament bind: inactive

Results for Cc1cc(C)n(-c2ccc(C(=O)Nc3ccc4c(c3)OCCO4)cc2)n1 ?
Pol III holo inh: inactive; ERK AVP block: inactive; ALOX15 inhib: inactive; FLuc inh: 12.6µM; PK Bst: inactive; Tau filament bind: inactive

How did O=C1c2ccccc2C(=O)c2c1ccc(N1C(=O)c3ccccc3C1=O)c2-c1c(N2C(=O)c3ccccc3C2=O)ccc2c1C(=O)c1ccccc1C2=O do in these assays?
Pol III holo inh: inactive[11.4 µM]; FLuc inh: inactive[11.4 µM]; Tau filament bind: inconclusive

What do the screens show for `O=C(c1ccc(Cc2nc3ccccc3[nH]2)cc1)N1CCCCC1`?
ALOX15 inhib: inactive

What do the screens show for `CCOC(=O)C1CCCN(c2ccc(NC(=O)c3snc4c(=O)[nH]cnc34)cc2)C1` (configuration not stated)?
Pol III holo inh: inactive; ERK AVP block: inconclusive; ALOX15 inhib: inactive; FLuc inh: inactive; PK Bst: inactive; Tau filament bind: 15.8µM

Results for CCCc1ccc(-c2ccc(C(=O)O)cc2)nc1 ?
Pol III holo inh: inactive; ERK AVP block: inactive; ALOX15 inhib: inactive; FLuc inh: 15.8µM; Tau filament bind: inactive

What do the screens show for `N=c1c2c(-c3ccccc3)c(-c3ccccc3)n(Cc3ccccc3)c2ncn1CCCn1ccnc1`?
FLuc inh: inactive; PK Bst: inactive

What do the screens show for `COc1ccc(-c2cc(C(N)=O)nc(N3CCCCCC3)n2)cc1`?
Pol III holo inh: inactive; ERK AVP block: inactive; ALOX15 inhib: inactive; FLuc inh: 7.9µM; PK Bst: inconclusive; Tau filament bind: inactive

How did N#CCCn1c(=O)c(-c2cccs2)nc2cnc(OCc3ccccc3)nc21 do in these assays?
Pol III holo inh: inactive; ERK AVP block: inactive; ALOX15 inhib: inactive; FLuc inh: inactive[11.4 µM]; Tau filament bind: inactive

What do the screens show for `CCc1ccc(NC(=O)NCCN2CCc3ccccc3C2)cc1`?
Pol III holo inh: inactive; ERK AVP block: inactive; ALOX15 inhib: inconclusive; FLuc inh: inactive; PK Bst: inactive; Tau filament bind: 12.6µM

Results for O=c1c(CCc2ccccc2)nc2cnc(Oc3cccc(Cl)c3)nc2n1C[C@H]1CCCO1 ?
Pol III holo inh: inactive; ERK AVP block: inactive; ALOX15 inhib: inactive; FLuc inh: inactive[11.4 µM]; Tau filament bind: inactive

Results for COc1ccccc1CNc1ncncc1-c1ccc(N(C)C)cc1 ?
Pol III holo inh: inactive; ERK AVP block: inconclusive; ALOX15 inhib: inactive; FLuc inh: inactive[2.29 µM]; Tau filament bind: inactive

Results for COc1ccccc1N1CCN(C(=O)c2ccc3nc(-c4ccco4)c(-c4ccco4)nc3c2)CC1 ?
Pol III holo inh: inactive; ERK AVP block: 15.8µM; ALOX15 inhib: 20µM; FLuc inh: inactive; PK Bst: inactive; Tau filament bind: 3.16µM

What do the screens show for `COC(=O)C1=C(C)N(Cc2ccccc2)C2=C(C(C)=O)C(c3ccccc3)[C@@](O)(C(=O)OC)C(=O)N2C1c1ccccc1` (some centres not stated)?
ERK AVP block: inactive[11.5 µM]; ALOX15 inhib: inactive[11.4 µM]
